Reference: PubChem BioAssay (NCATS)
Results filed as inconclusive are left out. Calls of active or inactive are those of the source. Calls follow the shape of the dose curve; as a rule, active = well fitted curve in the direction sought with a large enough effect; inconclusive = small, poorly fitted or top-dose-only effect, or another doubt; inactive = no such curve, though single readings can be large; an effect the other way counts as inactive or inconclusive.

Key:
[1] = test system: Nanoluciferase (engineered Oplophorus gracilirostris luciferase); experiment: Primary Nanoluciferase (NLuc) qHTS assay for identification of artifact compounds. (AID 1845222);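 also: 0% = DMSO and -100% = no enzyme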
Procedure, shortened: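 Luminescence from secreted NLuc (filtered, 1:55-diluted S16 cell medium) read 5 min after Nano-Glo substrate; compounds preincubated 15 min, RT. Hill fits of inhibition normalized to DMSO and no-enzyme.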

[2] = Quantitative High-Throughput drug screen in 47 multiple myeloma cell lines against the NCATS MIPE library collection: Delta47_JCRB cell viability assay (AID 1918925; also: nearly all actives have a fitted effect of over 45% in size; also: potency is read from the fitted curve at half-maximal effect)
Procedure, shortened: (§1)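 Steps: seed 500 cells per well; pin-transfer MIPE 4.0 library; incubate 48 h at 37C, 5% CO2, humidified; add CellTiter-Glo, 5 min room temperature; read luminescence.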

[3] = Quantitative High-Throughput drug screen in 47 multiple myeloma cell lines against the NCATS MIPE library collection: AMO1_DSMZ cell viability assay (AID 1918927; also: nearly all actives have a fitted effect of over 30% in size; also: potency is read from the fitted curve at half-maximal effect)
Procedure, shortened: as §1

[4] = Quantitative High-Throughput drug screen in 47 multiple myeloma cell lines against the NCATS MIPE library collection: ARP1_JJKsccF8 cell viability assay (AID 1918928; also: nearly all actives have a fitted effect of over 40% in size; also: potency is read from the fitted curve at half-maximal effect)
Procedure, shortened: (§2)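 500 cells/well; MIPE 4.0 library pinned in; 48 h, 37 °C, 5% CO2; CellTiter-Glo ATP luminescence. Controls: DMSO = 100% viability, medium only = 0%.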

[5] = Quantitative High-Throughput drug screen in 47 multiple myeloma cell lines against the NCATS MIPE library collection: ARD_JJKsccE7 cell viability assay (AID 1918929; also: potency is read from the fitted curve at half-maximal effect)
Procedure, shortened: as §1

[6] = Quantitative High-Throughput drug screen in 47 multiple myeloma cell lines against the NCATS MIPE library collection: Karpas620_DSMZ cell viability assay (AID 1918959); also: nearly all actives have a fitted effect of over 30% in size; also: potency is read from the fitted curve at half-maximal effect
Procedure, shortened: (§3)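 Myeloma cells (500 per well) were exposed to MIPE 4.0 compounds by pin transfer and incubated 48 hours at 37C, 5% CO2. Viability was read as ATP by CellTiter-Glo luminescence, normalised to DMSO (100%) and media-only (0%) wells.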

[7] = Quantitative High-Throughput drug screen in 47 multiple myeloma cell lines against the NCATS MIPE library collection: KMM1_JCRB cell viability assay (AID 1918960); also: nearly all actives have a fitted effect of over 30% in size; also: potency is read from the fitted curve at half-maximal effect
Procedure, shortened: as §2

[8] = Quantitative High-Throughput drug screen in 47 multiple myeloma cell lines against the NCATS MIPE library collection: Karpas417_ECACC cell viability assay (AID 1918961); settings: Karpas417 myeloma viability, CellTiter-Glo ATP luminescence, 48 h; viability (% of DMSO): at 45.8 µM (top of the series) unless noted; also: potency is read from the fitted curve at half-maximal effect
Procedure, shortened: (§4)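 CellTiter-Glo ATP luminescence gave viability after 48 h compound treatment at 37C of 500 multiple myeloma cells per well. Normalisation used DMSO-only wells as 100% and media-only wells as 0% viability; primary qHTS of approved and investigational drugs.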

[9] = Quantitative High-Throughput drug screen in 47 multiple myeloma cell lines against the NCATS MIPE library collection: KHM11_PLB cell viability assay (AID 1918962); also: potency is read from the fitted curve at half-maximal effect; nearly all actives have a fitted effect of over 35% in size
Procedure, shortened: as §3

[10] = Quantitative High-Throughput drug screen in 47 multiple myeloma cell lines against the NCATS MIPE library collection: JIM3_ECACC cell viability assay (AID 1918963; also: nearly all actives have a fitted effect of over 35% in size; also: potency is read from the fitted curve at half-maximal effect)
Procedure, shortened: as §3

[11] = Quantitative High-Throughput drug screen in 47 multiple myeloma cell lines against the NCATS MIPE library collection: INA6_PLB cell viability assay (AID 1918965; also: nearly all actives have a fitted effect of over 55% in size; also: potency is read from the fitted curve at half-maximal effect)
Procedure, shortened: as §4

[12] = Quantitative High-Throughput drug screen in 47 multiple myeloma cell lines against the NCATS MIPE library collection: H1112_PLB cell viability assay (AID 1918967; also: nearly all actives have a fitted effect of over 30% in size; also: potency is read from the fitted curve at half-maximal effect)
Procedure, shortened: as §1

[13] = Quantitative High-Throughput drug screen in 47 multiple myeloma cell lines against the NCATS MIPE library collection: Karpas25_ECACC cell viability assay (AID 1918968; also: nearly all actives have a fitted effect of over 35% in size; also: potency is read from the fitted curve at half-maximal effect)
Procedure, shortened: as §1

[14] = Quantitative High-Throughput drug screen in 47 multiple myeloma cell lines against the NCATS MIPE library collection: KMS27_JCRB cell viability assay (AID 1918970); also: nearly all actives have a fitted effect of over 30% in size; also: potency is read from the fitted curve at half-maximal effect
Procedure, shortened: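 ATP-based viability (CellTiter-Glo luminescence) is measured in cells treated 48 h with approved and investigational drugs at 37 °C. Controls are DMSO-only wells for full viability and media-only wells for none.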

[15] = Primary redox qHTS assay for identification of artifact compounds. (AID 1845223)
Procedure, shortened: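 Redox-cycling detection via DTT (250 uM final) oxidation coupled to Amplex Red (25 uM)/HRP (250 mU/mL) in HBSS. 15 min preincubation plus 30 min after DTT, room temperature. Ex/Em 525/598 nm; 4-parameter Hill fit against DMSO and 10 uM DA3003.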

[16] = Quantitative High-Throughput drug screen in 47 multiple myeloma cell lines against the NCATS MIPE library collection: EJM_DSMZ cell viability assay (AID 1918926; also: nearly all actives have a fitted effect of over 30% in size; also: potency is read from the fitted curve at half-maximal effect)
Procedure, shortened: as §1

[17] = Quantitative High-Throughput drug screen in 47 multiple myeloma cell lines against the NCATS MIPE library collection: KMS12BM_JCRB cell viability assay (AID 1918971); also: nearly all actives have a fitted effect of over 35% in size; also: potency is read from the fitted curve at half-maximal effect
Procedure, shortened: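 Relative luminescence from CellTiter-Glo served as the viability signal, referenced to DMSO-treated (100%) and cell-free medium (0%) controls. Treatment lasted 48 hours at 37C with 500 cells per well.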

[18] = Quantitative High-Throughput drug screen in 47 multiple myeloma cell lines against the NCATS MIPE library collection: JJN3_DSMZ cell viability assay (AID 1918966; also: potency is read from the fitted curve at half-maximal effect; nearly all actives have a fitted effect of over 50% in size)
Procedure, shortened: as §1

[19] = Quantitative High-Throughput drug screen in 47 multiple myeloma cell lines against the NCATS MIPE library collection: JIM1_ECACC cell viability assay (AID 1918964; also: potency is read from the fitted curve at half-maximal effect)
Procedure, shortened: as §1

[20] = Quantitative High-Throughput drug screen in 47 multiple myeloma cell lines against the NCATS MIPE library collection: FR4_PLB cell viability assay (AID 1918924; also: nearly all actives have a fitted effect of over 35% in size; also: potency is read from the fitted curve at half-maximal effect)
Procedure, shortened: as §3

Cn1cnc2c(F)c(Nc3ccc(Br)cc3Cl)c(C(=O)NOCCO)cc21
active: Potency [3] 833 nM | Potency [5] 743 nM | Potency [6] 235 nM | Potency [7] 5260 nM | Potency [8] 264 nM | Potency [9] 46.9 nM | Potency [10] 1660 nM | Potency [11] 526 nM | Potency [12] 662 nM | Potency [13] 16600 nM | Potency [14] 469 nM
inactive: outcome [1] | Potency [2] | Potency [4]

CCCS(=O)(=O)Nc1ccc(F)c(C(=O)c2c[nH]c3ncc(Cl)cc23)c1F
active: Potency [3] 20900 nM | Potency [5] 18700 nM | Potency [6] 20900 nM | Potency [7] 16600 nM | Potency [10] 16600 nM | Potency [11] 2960 nM | Potency [12] 20900 nM | Potency [13] 14800 nM
inactive: outcome [1] | outcome [15] | Potency [16]

CCCS(=O)(=O)Nc1ccc(F)c(C(=O)c2c[nH]c3ncc(-c4ccc(Cl)cc4)cc23)c1F
active: Potency [2] 8330 nM | Potency [9] 23500 nM | Potency [10] 18700 nM | Potency [11] 8330 nM | Potency [12] 9350 nM | Potency [13] 9350 nM | Potency [17] 20900 nM
inactive: outcome [1] | outcome [15] | Potency [6] | Potency [7] | Potency [14]

CCCc1nn(C)c2c(=O)[nH]c(-c3cc(S(=O)(=O)N4CCN(C)CC4)ccc3OCC)nc12
inactive: outcome [1] | outcome [15] | Potency [16] | Potency [3] | Potency [5] | Potency [7] | Potency [8]
active: Potency [18] 18700 nM | Potency [17] 11800 nM

COc1cc(Oc2ccnc3cc(OC)c(OC)cc23)ccc1NC(=O)NC(C)c1nccs1 (centres undefined)
active: Potency [6] 7430 nM | Potency [10] 20900 nM | Potency [19] 105 nM | Potency [13] 23500 nM | Potency [14] 5900 nM
inactive: outcome [15]

Cc1cc(Nc2nc(N[C@@H](C)c3ncc(F)cn3)ncc2Cl)n[nH]1
inactive: outcome [1] | outcome [15] | Potency [2] | Potency [7]
active: Potency [10] 8330 nM | Potency [11] 5260 nM | Potency [18] 18700 nM | Potency [12] 3320 nM

Oc1cccc(-c2nc(N3CCOCC3)c3oc4ncccc4c3n2)c1
active: Potency [20] 76.2 nM | Potency [2] 17.1 nM | Potency [16] 6790 nM | Potency [3] 171 nM | Potency [4] 24.1 nM | Potency [6] 95.9 nM | Potency [7] 13.6 nM | viability (% of DMSO) [8] 2.23% [at 92.2 µM] | Potency [10] 76.2 nM | Potency [19] 12.1 nM | Potency [11] 215 nM | Potency [18] 108 nM | Potency [12] 9590 nM | Potency [13] 54 nM

Cc1c(CN2CCN(C(=O)C(C)C)CC2)sc2c(N3CCOCC3)nc(-c3cnc(N)nc3)nc12
active: Potency [20] 83.3 nM | Potency [2] 46.9 nM | Potency [16] 833 nM | Potency [3] 166 nM | Potency [4] 23.5 nM | Potency [7] 59 nM | Potency [9] 132 nM | Potency [10] 418 nM | Potency [19] 13.2 nM | Potency [11] 235 nM | Potency [18] 209 nM | Potency [13] 59 nM | Potency [14] 18.7 nM | Potency [17] 29.6 nM

Cc1cnc(Nc2ccc(OCCN3CCCC3)cc2)nc1Nc1cccc(S(=O)(=O)NC(C)(C)C)c1
inactive: outcome [1] | Potency [20] | Potency [10] | Potency [12]
active: Potency [3] 418 nM | Potency [6] 1480 nM | Potency [18] 296 nM

CCc1cncnc1N1CCN(Cc2nc3ccc(C(F)(F)F)cc3[nH]2)CC1
inactive: outcome [1] | outcome [15] | Potency [8] | Potency [19]
active: Potency [2] 13200 nM | Potency [3] 6620 nM | Potency [6] 7430 nM | Potency [7] 2640 nM | Potency [10] 20900 nM | Potency [11] 10500 nM | Potency [13] 5260 nM | Potency [14] 7430 nM | Potency [17] 14800 nM

CC1(C)Cc2c(-c3ccccc3)c(-c3ccc(Cl)cc3)c(CC(=O)O)n2C1
inactive: outcome [1] | Potency [5]
active: Potency [4] 23500 nM | Potency [6] 6620 nM | Potency [7] 2350 nM | Potency [18] 20900 nM | Potency [17] 20900 nM

COc1cc2c(cc1OC)CN(CCc1ccc(NC(=O)c3cccc4c(=O)c5cccc(OC)c5[nH]c34)cc1)CC2
active: Potency [10] 6620 nM
inactive: outcome [1] | Potency [2] | Potency [4] | Potency [5] | Potency [7] | Potency [19]

COc1ccc(-c2ccc3c(N4CCOCC4)nc(N4C[C@@H](C)O[C@@H](C)C4)nc3n2)cc1CO
active: Potency [20] 469 nM | Potency [2] 296 nM | Potency [16] 1660 nM | Potency [3] 1320 nM | Potency [4] 264 nM | Potency [5] 1320 nM | Potency [6] 1050 nM | Potency [7] 209 nM | Potency [8] 148 nM | Potency [9] 93.5 nM | Potency [19] 33.2 nM | Potency [11] 5900 nM | Potency [18] 1870 nM | Potency [13] 743 nM | Potency [14] 187 nM | Potency [17] 83.3 nM

C[C@H](NC(=O)Cc1cc(F)cc(F)c1)C(=O)N[C@@H]1C(=O)N(C)c2ccccc2-c2ccccc21
active: Potency [2] 7430 nM | Potency [10] 18700 nM | Potency [12] 5900 nM | Potency [13] 5260 nM
inactive: outcome [1] | outcome [15] | Potency [6] | Potency [7] | Potency [17]

CCCn1c(=O)c2[nH]c(C34CC5CC3C[C@@H](C5)C4)nc2n(CCC)c1=O
inactive: Potency [20] | Potency [2] | Potency [5] | Potency [6] | Potency [10] | Potency [11] | Potency [12] | Potency [13]
active: Potency [16] 16600 nM | Potency [3] 26.4 nM | Potency [4] 9350 nM | Potency [18] 13200 nM

Fc1ccc(Cl)cc1-c1nc(Nc2ccncc2)c2nccnc2n1
inactive: Potency [20] | Potency [5] | Potency [6] | Potency [8] | Potency [12] | Potency [14]
active: Potency [16] 8330 nM | Potency [3] 5260 nM | Potency [10] 13200 nM | Potency [11] 16600 nM
